DRD3 agonist = activates the human D3 dopamine receptor; D3R DiscoveRx beta-arrestin cells, luminescence, 90 min; max activation, %; hit rate 0.58% among 410,000; AID 652048; in the data active = max activation above about 30%; note: 0% is about no effect
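Cells at 1500/well, incubated overnight, then treated with pinned compounds (dopamine as control) for 90 min at 37 degrees C. DiscoveRx reagent added for 30 - 60 minutes at room temperature; luminescence read.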
D1 ag = human D1 receptor agonism; AID 504660; hit rate 1% among 360,000; P21728; HEK293 T-REx D1 cells, calcium flux, agonist mode; activation, % at 2 µM; in the data active = activation above about 30%; note: 0% is about no effect
Target sequence (P21728 whole entry, looked up): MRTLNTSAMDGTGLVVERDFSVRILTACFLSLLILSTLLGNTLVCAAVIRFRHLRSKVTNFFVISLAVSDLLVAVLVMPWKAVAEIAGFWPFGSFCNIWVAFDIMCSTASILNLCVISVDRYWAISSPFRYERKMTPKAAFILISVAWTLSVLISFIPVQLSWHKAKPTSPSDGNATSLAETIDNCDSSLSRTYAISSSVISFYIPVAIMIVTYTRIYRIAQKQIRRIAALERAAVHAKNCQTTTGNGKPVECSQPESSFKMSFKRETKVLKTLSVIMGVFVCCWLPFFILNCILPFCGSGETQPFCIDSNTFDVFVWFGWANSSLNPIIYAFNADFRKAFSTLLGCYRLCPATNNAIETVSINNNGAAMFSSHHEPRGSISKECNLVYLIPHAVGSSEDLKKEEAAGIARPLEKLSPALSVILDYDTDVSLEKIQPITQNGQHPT
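Agonism was scored from calcium flux recorded over 180 s (1 read/s) after pintool compound addition, following a 10-cycle baseline. Cells were inducible force-coupled HEK293 TREx D1, plated overnight at 30 C and loaded with no-wash calcium dye.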
D1 potentiator = human D1 dopamine receptor positive modulation | P21728 | HEK293 TREx D1 cells, calcium flux, dopamine EC20 potentiation | potentiation, % at 10 µM | hit rate 0.036% among 360,000; in the data active = potentiation above about 30%; note: 0% is about no effect
DRD3 antagonist = D3 dopamine receptor (human) antagonism; D3R cells, DiscoveRx beta-arrestin luminescence, antagonist mode; hits give low values; max response, negative = inhibition, %; P35462; hit rate 2.5% among 360,000; in the data active = max response below about -50%; note: % is set by controls: 0 for no effect and ±100 for the full control effect
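Cells expressing the human receptor were seeded at 1500 cells/well, incubated overnight at 37 degrees C in 5% CO2, then exposed to library compounds with dopamine controls for 90 minutes at 37 degrees C before luminescent detection.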
D1 antagonist = blocks dopamine activation of the human D1 receptor. P21728. HEK293 TREx D1 cells, calcium flux, dopamine EC80; hits give low values. activity change, negative = inhibition, % at 10 µM. hit rate 3.2% among 360,000; in the data active = activity change below about -30%; note: % is set by controls: 0 for no effect and ±100 for the full control effect
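Allosteric or orthosteric antagonism assessed as attenuation of the calcium response to EC80 dopamine, added 180 s after compound, in induced HEK293 Trex D1 cells loaded with no-wash calcium dye.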
Numbers without * were called inactive; ? = inconclusive; · = no result shown; ! = repeats disagree. A selection: hits, their analogues and other compounds. The true share with any hit is near 6%.

SMILES	DRD3 agonist	D1 ag	D1 potentiator	DRD3 antagonist	D1 antagonist
CCOC(=O)C1=CN(Cc2cccc(F)c2)S(=O)(=O)N(CC)C1c1ccc(C(F)(F)F)cc1 (centres undefined)	-9	·	·	-55*	·
CN(CC1CCN(CCc2cccc(C(F)(F)F)c2)CC1)C(=O)c1ccc(F)cc1F	-27	-1	0	-69*	6
COc1ccc(NC(=O)Cc2c(C(=O)O)[nH]c3ccccc23)cc1OC	0	2	1	·	4
O=C(COc1ccc(Cl)cc1)Nc1ccccc1C(=O)NCc1cccnc1	13	88*	3	4	17
Cc1ccc(N2C(=O)c3ccc(C(=O)N4CCN(Cc5ccccc5)CC4)cc3C2=O)cc1	-15	58*	-5	-24	-48*
Cc1c2cnn(CC(=O)NCc3ccc(F)cc3)c(=O)c2c(C)n1Cc1cccc(Cl)c1	-3	6	5	·	1
CC(C)Oc1ccc(C(=O)Nc2ccc(S(=O)(=O)N3CCN(C)CC3)cc2)cc1	11	4	-21	2	-53*
COc1ccc(-c2nc(CN3CCC(C(=O)NCCCOC(C)C)CC3)c(C)o2)cc1OC	2	0	-3	·	3
CCOc1ccc(OCC(=O)c2c(O)c3ccccc3oc2=O)cc1	-13	2	3	0	-22
c1cc(OCCCN2CCCCC2)ccc1CN1CCCCC1	-6	0	2	-17	6
Cc1cccc(NC(=S)NC2CC3CCCC(C2)N3Cc2ccco2)c1 (centres undefined)	-21	6	-4	-61*	-8
COc1cc([C@@H]2c3cc4c(cc3C(O[C@@H]3O[C@@H]5CO[C@@H](C)O[C@H]5[C@H](O)[C@H]3O)C3COC(=O)[C@@H]32)OCO4)cc(OC)c1OP(=O)(O)O (some centres undefined)	-6	·	·	·	·
O=C(COC(=O)c1cnccn1)c1ccc(OC(=O)c2ccccc2)cc1	-4	1	11	8	4
COc1ccc(C(=O)COC(=O)CN2C(=O)C3C4C=CC(C5CC45)C3C2=O)cc1 (centres undefined)	7	9	0	-28	-33*
Cc1cc(OCc2cc(C(=O)N(C)CCOc3ccccc3)no2)cc(C)c1Cl	1	37*	-7	11	-4
CC(C)NC(=O)CC(c1ccccc1)c1cc(Br)ccc1O (centres undefined)	-5	44*	2	13	5
COc1ccc(-c2cc(C(=O)N3CCN(c4ccccc4)CC3)c3ccccc3n2)cc1	15	3	-6	35	-37*
Cc1ccc(SC2=C(Sc3ccc(C)cc3)C(=O)c3ccccc3C2=O)cc1	-18	2	6	-114*	49
CCCCN(C=O)c1c(CC)nc2c(OCC(=O)N3CCOCC3)cccn12	-7	·	·	0	·
CCCC(=O)Nc1ccc2c(c1)Cc1ccccc1-2	2	3	-1	-14	-38*
Cc1cccc(NC(=O)CCCn2c(=S)[nH]c3ccccc3c2=O)c1	47*	0	-6	-17	0
NC(=O)c1ccccc1OCC(=O)O	6	2	-2	17	0
O=S(=O)(c1ccccc1)N1CCCN(S(=O)(=O)c2ccccc2)CC1	6	14	4	4	-45*
Nc1ccc2c(c1)OC1(CCCC1)O2	4	1	-3	-18	-37*
COc1ccc(C)cc1NC(=O)N1CCN(S(=O)(=O)c2ccc3c(ccn3C)c2)CC1	-18	-1	-1	·	3
SMILES	DRD3 agonist	D1 ag	D1 potentiator	DRD3 antagonist	D1 antagonist
COc1ccc(N2CCN(c3ncnc4scc(-c5ccccc5)c34)CC2)cc1	31*	0	3	67	9
CCOc1ccccc1C(=O)N1CC(=O)Nc2ccc(C)cc2C1c1ccccc1 (centres undefined)	1	10	0	·	-3
O=C1CNC(=S)N1Cc1ccc(F)cc1	17	6	0	-10	-9
COc1ccc(NC(=O)CN(C)C(=O)/C=C/c2cn(-c3ccccc3)nc2-c2ccc(F)cc2)cc1	-23	9	2	-4	6
Cc1ccc(Cl)cc1NC(=O)N1CCN(C)c2ncccc21	11	4	0	·	-4
COc1ccccc1CN(Cc1nc2ccccc2c(=O)[nH]1)C(=O)Nc1ccc(C)cc1	0	0	-3	8	6
CSc1ccc(CN2CCC(C)(Oc3ccc(CC#N)cc3)C2)cc1 (centres undefined)	-14	·	·	-27	·
O=C(NCCc1ccccc1)c1cc2sccc2n1Cc1ccc(F)cc1	-17	8	-3	·	-31*
Cc1cc2oc(=O)c(CC(=O)NCCc3ccccc3F)c(C)c2c2occ(C(C)(C)C)c12	-15	3	0	·	-16
Oc1ccccc1C(Nc1nccs1)c1ccc2cccnc2c1O (centres undefined)	33*	0	1	-8	3
COc1cccc(N2CCN(C(=O)C3Cc4ccccc4N3C(C)=O)CC2)c1 (centres undefined)	7	0	1	·	11
Cc1ccc(C(=O)CSC2=C(C#N)C(c3ccco3)C3=C(CCCC3=O)N2)cc1 (centres undefined)	-4	4	-6	-27	-37*
CCOC(=O)C1=C(O)/C(=C/c2ccccn2)SC1=Nc1ccc(Cl)cc1	0	2	-7	-6	-33*
CC(=O)c1c(C)[nH]c(C(=O)N2c3ccccc3CC2C)c1C (centres undefined)	-6	3	-1	-27	-41*
OC1(c2ccc(F)cc2)CCN(Cc2cccnc2)CC1	-5	0	-10	-61*	-22
COc1ccc(C(=O)NCC(c2ccc(N(C)C)cc2)N2CCc3ccccc32)cc1 (centres undefined)	5	1	-1	·	-12
COc1cc(NC(=O)CSc2ccc3c(c2)OCCO3)cc(OC)c1OC	11	15	-2	56	-36*
CN(CCc1cn[nH]c1)C(=O)CC1C(=O)NCCN1Cc1ccccc1C(F)(F)F (centres undefined)	-3	3	0	10	-40*
Cc1ccc(NC(=O)Cn2cc(C(=O)C3CCCCC3)c3ccccc32)cc1	4	9	-3	·	-22
CN(C)CC/C=C1/c2cc(F)ccc2CSc2ccc(F)cc21	-26	5	-9	?	-4
COc1ccc(-c2ccc(NS(=O)(=O)c3ccc(OC)c(OC)c3)cc2)nn1	-13	3	-3	·	-16
Cc1cccc(NS(=O)(=O)c2ccc3[nH]c4c(c3c2)CCCCCC4)c1	-10	1	-6	·	-87*
CC1CCN(c2ccc(-c3cccc(NS(=O)(=O)c4cccs4)c3)nn2)CC1	0	8	2	·	-20
Cc1nc(N)nc(N)c1/C=C/C(C)(C)c1ccc(Cl)cc1	2	38*	-9	12	-20
O=C(CSc1nc2c([nH]c3ccccc32)c(=O)n1-c1cccc(Cl)c1)c1ccccc1	1	0	-4	·	-9
